Laboratory results published in PubChem BioAssay (NCI).
Values joined by “and” are separate entries in the source; they are usually repeats but may differ in a detail not shown here. Identical values can stand only once. Compounds without any hit were thinned out: in the full panel of roughly 83,000, 20% have a hit.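 Testing used 96-well plates and a 48-hour single-concentration exposure. Example: -40 means 40% of the starting cells died.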 Active and inactive are the calls of the source. The calls were made as follows: active = growth percent below 10; inactive = the rest.

Tests used:
Experiment in all cases: NCI-60 one-dose screen, 48 h (100 = growth as untreated, 0 = no growth, -100 = all killed)
EKVX NSCLC = tested on: EKVX NSCLC
SN12C renal = tested on: SN12C renal
UO-31 renal = tested on: UO-31 renal
TK-10 renal = tested on: TK-10 renal
ACHN renal = tested on: ACHN renal
A498 renal = tested on: A498 renal
CCRF-CEM leukemia = tested on: CCRF-CEM leukemia
MOLT-4 leukemia = tested on: MOLT-4 leukemia
SR leukemia = tested on: SR leukemia
RPMI-8226 leukemia = tested on: RPMI-8226 leukemia
OVCAR-8 ovarian = tested on: OVCAR-8 ovarian
OVCAR-5 ovarian = tested on: OVCAR-5 ovarian
OVCAR-4 ovarian = tested on: OVCAR-4 ovarian
SK-OV-3 ovarian = tested on: SK-OV-3 ovarian
IGROV1 ovarian = tested on: IGROV1 ovarian
OVCAR-3 ovarian = tested on: OVCAR-3 ovarian
HS 578T breast = tested on: HS 578T breast
T-47D breast = tested on: T-47D breast
BT-549 breast = tested on: BT-549 breast
MDA-MB-435 melanoma = tested on: MDA-MB-435 melanoma

Measured: growth

CSc1ccc2c(c1)C(N1CCN(C)CC1)Cc1ccccc1S2 (stereo not given)
inactive: EKVX NSCLC; 10 µM 55.9% | SN12C renal; 10 µM 35.6% | UO-31 renal; 10 µM 15.5% | TK-10 renal; 10 µM 43.1% | ACHN renal; 10 µM 12% | A498 renal; 10 µM 16.4% | CCRF-CEM leukemia; 10 µM 31.7% | RPMI-8226 leukemia; 10 µM 24.3% | OVCAR-8 ovarian; 10 µM 67.9% | OVCAR-5 ovarian; 10 µM 41.7% | OVCAR-4 ovarian; 10 µM 36.1% | SK-OV-3 ovarian; 10 µM 86.2% | IGROV1 ovarian; 10 µM 20.8% | OVCAR-3 ovarian; 10 µM 61.4% | HS 578T breast; 10 µM 39.8% | T-47D breast; 10 µM 43.3% | BT-549 breast; 10 µM 63.1%
active: MOLT-4 leukemia; 10 µM -23.3% | SR leukemia; 10 µM -32.8% | MDA-MB-435 melanoma; 10 µM 7.17%

CN1CCN(c2ccc3nc(-c4ccc5nc(-c6ccc(O)cc6)[nH]c5c4)[nH]c3c2)CC1
inactive: EKVX NSCLC; 10 µM 105% | SN12C renal; 10 µM 88.9% | UO-31 renal; 10 µM 103% | TK-10 renal; 10 µM 111% | ACHN renal; 10 µM 94.4% | CCRF-CEM leukemia; 10 µM 74% | MOLT-4 leukemia; 10 µM 76.4% | SR leukemia; 10 µM 67% | RPMI-8226 leukemia; 10 µM 107% | OVCAR-5 ovarian; 10 µM 61.9% | OVCAR-4 ovarian; 10 µM 89.8% | SK-OV-3 ovarian; 10 µM 84.4% | IGROV1 ovarian; 10 µM 112% | OVCAR-3 ovarian; 10 µM 66.4% | T-47D breast; 10 µM 39.2% | BT-549 breast; 10 µM 97.9% | MDA-MB-435 melanoma; 10 µM 52.5%

BrC/C=C/C[P+](c1ccccc1)(c1ccccc1)c1ccccc1
active: RPMI-8226 leukemia; 10 µM 4.56%
inactive: EKVX NSCLC; 10 µM 70.2% | SN12C renal; 10 µM 64.4% | UO-31 renal; 10 µM 66.2% | TK-10 renal; 10 µM 48.7% | ACHN renal; 10 µM 43.4% | A498 renal; 10 µM 72.9% | CCRF-CEM leukemia; 10 µM 37.9% | MOLT-4 leukemia; 10 µM 79.7% | OVCAR-8 ovarian; 10 µM 28.3% | OVCAR-5 ovarian; 10 µM 85.2% | OVCAR-4 ovarian; 10 µM 98.8% | SK-OV-3 ovarian; 10 µM 95.5% | IGROV1 ovarian; 10 µM 83.8% | OVCAR-3 ovarian; 10 µM 32.4% | HS 578T breast; 10 µM 92.4% | T-47D breast; 10 µM 10.7% | BT-549 breast; 10 µM 57.1% | MDA-MB-435 melanoma; 10 µM 28.4%

O=c1[nH]cc(F)c(=O)[nH]1
inactive: EKVX NSCLC; 10 µM 74.3% and 82.4% | EKVX NSCLC; 25 µM 58.4% | EKVX NSCLC; 50 µM 62.8% | SN12C renal; 10 µM 57% and 73% | SN12C renal; 25 µM 54% | SN12C renal; 50 µM 46.3% | UO-31 renal; 10 µM 29.3% and 41.7% | UO-31 renal; 25 µM 41.3% | UO-31 renal; 50 µM 38.2% | TK-10 renal; 10 µM 71.2% | TK-10 renal; 25 µM 66.9% | ACHN renal; 10 µM 39.8% and 60.1% | ACHN renal; 25 µM 39.3% | ACHN renal; 50 µM 36.9% | A498 renal; 10 µM 40.1% | A498 renal; 50 µM 52.6% | CCRF-CEM leukemia; 10 µM 56.3% and 65.9% | CCRF-CEM leukemia; 25 µM 57.1% | CCRF-CEM leukemia; 50 µM 50% | MOLT-4 leukemia; 10 µM 57.5% and 74.9% | MOLT-4 leukemia; 25 µM 43.1% | MOLT-4 leukemia; 50 µM 37.6% | SR leukemia; 10 µM 27.6% and 37.4% | SR leukemia; 25 µM 24.8% | SR leukemia; 50 µM 31.6% | RPMI-8226 leukemia; 10 µM 39.4% and 59.5% | RPMI-8226 leukemia; 25 µM 41.4% | OVCAR-8 ovarian; 10 µM 53.1% | OVCAR-8 ovarian; 50 µM 46.7% | OVCAR-5 ovarian; 10 µM 82.1% and 70.7% | OVCAR-5 ovarian; 25 µM 44.3% | OVCAR-5 ovarian; 50 µM 73% | OVCAR-4 ovarian; 10 µM 72.6% and 107% | OVCAR-4 ovarian; 25 µM 59.4% | OVCAR-4 ovarian; 50 µM 68.5% | SK-OV-3 ovarian; 10 µM 70% and 74.7% | SK-OV-3 ovarian; 25 µM 77.5% | IGROV1 ovarian; 10 µM 54.3% and 44.1% | IGROV1 ovarian; 25 µM 51.2% | IGROV1 ovarian; 50 µM 46.2% | OVCAR-3 ovarian; 10 µM 52.5% and 72.2% | OVCAR-3 ovarian; 25 µM 47.4% | OVCAR-3 ovarian; 50 µM 31% | HS 578T breast; 10 µM 99% | HS 578T breast; 50 µM 58.8% | T-47D breast; 10 µM 64.4% and 52.8% | T-47D breast; 25 µM 56.7% | BT-549 breast; 10 µM 57.2% and 54.6% | BT-549 breast; 25 µM 37.8% | BT-549 breast; 50 µM 60.6% | MDA-MB-435 melanoma; 10 µM 42.3% and 50.9% | MDA-MB-435 melanoma; 25 µM 36.6% | MDA-MB-435 melanoma; 50 µM 42.2%
active: A498 renal; 25 µM -16.3% | HS 578T breast; 25 µM -10.8%

Nc1ccc2cc(Br)c3ccccc3c2c1
inactive: EKVX NSCLC; 10 µM 31.3% | SN12C renal; 10 µM 63.8% | UO-31 renal; 10 µM 42.9% | TK-10 renal; 10 µM 85.8% | ACHN renal; 10 µM 66% | A498 renal; 10 µM 77.5% | CCRF-CEM leukemia; 10 µM 37.8% | MOLT-4 leukemia; 10 µM 28.2% | SR leukemia; 10 µM 57.5% | RPMI-8226 leukemia; 10 µM 40% | OVCAR-8 ovarian; 10 µM 84.8% | OVCAR-5 ovarian; 10 µM 79.9% | OVCAR-4 ovarian; 10 µM 56.7% | SK-OV-3 ovarian; 10 µM 81.1% | IGROV1 ovarian; 10 µM 82.2% | OVCAR-3 ovarian; 10 µM 74.6% | T-47D breast; 10 µM 28.8% | BT-549 breast; 10 µM 68.9% | MDA-MB-435 melanoma; 10 µM 66%

COc1cc(C(C)(C)C)cc(OC)c1C(O)(c1c(OC)cc(C(C)(C)C)cc1OC)c1c(OC)cc(C(C)(C)C)cc1OC
active: EKVX NSCLC; 10 µM -50.5% | SN12C renal; 10 µM -80.2% | UO-31 renal; 10 µM -75.7% | TK-10 renal; 10 µM -90.8% | ACHN renal; 10 µM -93% | A498 renal; 10 µM -79.4% | CCRF-CEM leukemia; 10 µM -68% | MOLT-4 leukemia; 10 µM -81% | SR leukemia; 10 µM -77.5% | RPMI-8226 leukemia; 10 µM -27.1% | OVCAR-8 ovarian; 10 µM -64.3% | OVCAR-5 ovarian; 10 µM -100% | OVCAR-4 ovarian; 10 µM -99.6% | SK-OV-3 ovarian; 10 µM -86.7% | IGROV1 ovarian; 10 µM 2.83% | OVCAR-3 ovarian; 10 µM -94.1% | HS 578T breast; 10 µM -33.3% | T-47D breast; 10 µM -30.2% | BT-549 breast; 10 µM -58.9% | MDA-MB-435 melanoma; 10 µM -45.3%

Cc1ccc2nc(N/N=C/c3ccc(C)s3)cc(C)c2c1
active: TK-10 renal; 100 µM -96.6% and -100%

Cc1cc(NCCCN(C)C)c2ccc3c(ccc4c(NCCCN(C)C)cc(C)nc43)c2n1
active: EKVX NSCLC; 10 µM -34.1% | SN12C renal; 10 µM -49.6% | UO-31 renal; 10 µM -54.7% | TK-10 renal; 10 µM -42.2% | ACHN renal; 10 µM -75.2% | A498 renal; 10 µM -87.6% | CCRF-CEM leukemia; 10 µM -28.7% | MOLT-4 leukemia; 10 µM -24.3% | RPMI-8226 leukemia; 10 µM -11.3% | OVCAR-8 ovarian; 10 µM -24.6% | OVCAR-5 ovarian; 10 µM -15.4% | OVCAR-4 ovarian; 10 µM -33.7% | SK-OV-3 ovarian; 10 µM -39.4% | IGROV1 ovarian; 10 µM -73.4% | OVCAR-3 ovarian; 10 µM -58.3% | HS 578T breast; 10 µM -42.7% | T-47D breast; 10 µM -34.2% | BT-549 breast; 10 µM -91.4% | MDA-MB-435 melanoma; 10 µM -99.1%
